Laboratory results published in the supplement of paper PMC8728848.
About 410 targets per protein were measured; listed, in parts, are those with the strongest signals and a random draw of the rest.

B1: Surfactant Protein D (Human); Neck + Carbohydrate Recognition Domain (NCRD) (Homo sapiens) (protein)
chain: MLLFLLSALVLLTQPLGYLEAEMKTYSHRTMPSACTLVMCSSVESGLPGRDRDGREGPRGEKGDPGLPGAAGQAGMPGQAGPVGPKGDNGSVGEPGPKGDTGPSGPPGPPGVPGPAGREGALGKQGNIGPQGKPGPKGEAGPKGEVGAPGMQGSAGARGLAGPKGERGVPGERGVPGNTGAAGSAGAMGPQGSPGARGPPGLKGDKGIPGDKGAKGESGLPDVASLRQQVEALQGQVQHLQAAFSQYKKVELFPNGQSVGEKIFKTAQFVKPFTEAQLLCTQAGGQLASPRSAAENAALQQLVVAKNEAAFLSMTDSKTEGKFTYPTGESLVYSNWAPGEPNDDGGSEDCVEIFTNGKWNDRACGEKRLVVCEA
B2: Onconase (Rana pipiens), P22069 (protein)
chain: QDWLTFQKKHITNTRDVDCDNIMSTNLFHCKDKNTFIYSRPEPVKAICKGIIASKNVLTTSEFYLSDCNVTSRPCKYKLKKSTNKFCVTCENQAPVHFVGVGSC

Tests used:
Experiment in all cases: glycan array binding signal (z-score within array); higher = stronger binding
Gal(a1-2)Gal = conditions: glycan notation: IUPAC condensed, linker removed
How it was run: (§1)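 Glycan array binding is given as a within-array Z-score, which can be read as non-binding when negative. The arrays, 3228 of them, came from the Consortium for Functional Glycomics database and were retained only where the protein sequence was available. Z-scores were averaged across arrays of the same protein sequence at different concentrations or buffers and across linkers.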

Gal(a1-3)Gal(b1-4)Glc = conditions: glycan notation: IUPAC condensed, linker removed; mutation: F355A
How it was run: as §1

Gal(a1-3)GalNAc = conditions: glycan notation: IUPAC condensed, linker removed; mutation: F355A
How it was run: as §1

[1] = target: Gal(b1-4)GlcNAc(b1-2)Man(a1-3)[Gal(b1-4)GlcNAc(b1-2)Man(a1-6)]Man(b1-4)GlcNAc(b1-4)GlcNAc; conditions: glycan notation: IUPAC condensed, linker removed; mutation: F355A
How it was run: as §1

[2] = target: GalNAc(b1-3)Gal(a1-4)Gal(b1-4)GlcNAc; conditions: glycan notation: IUPAC condensed, linker removed; mutation: F355A
How it was run: as §1

[3] = target: GlcNAc(a1-6)Gal(b1-4)GlcNAc; conditions: glycan notation: IUPAC condensed, linker removed; mutation: F355A
How it was run: as §1

[4] = target: GlcNAc(b1-4)Gal(b1-4)GlcNAc; conditions: glycan notation: IUPAC condensed, linker removed; mutation: F355A
How it was run: as §1

[5] = target: GlcNAc(b1-4)GlcNAc(b1-4)GlcNAc; conditions: glycan notation: IUPAC condensed, linker removed; mutation: F355A
How it was run: as §1

[6] = target: GlcNAc(b1-4)GlcNAc(b1-4)GlcNAc(b1-4)GlcNAc(b1-4)GlcNAc; conditions: glycan notation: IUPAC condensed, linker removed; mutation: F355A
How it was run: as §1

Kdn(a2-3)Gal(b1-4)GlcNAc = conditions: glycan notation: IUPAC condensed, linker removed; mutation: F355A
How it was run: as §1

[7] = target: Man(a1-2)Man(a1-2)Man(a1-6)[Man(a1-3)]Man; conditions: glycan notation: IUPAC condensed, linker removed; mutation: F355A
How it was run: as §1

[8] = target: Man(a1-2)Man(a1-3)[Man(a1-2)Man(a1-6)]Man; conditions: glycan notation: IUPAC condensed, linker removed; mutation: F355A
How it was run: as §1

[9] = target: Man(a1-2)Man(a1-3)[Man(a1-2)Man(a1-6)]Man(a1-6)[Man(a1-2)Man(a1-2)Man(a1-3)]Man; conditions: glycan notation: IUPAC condensed, linker removed; mutation: F355A
How it was run: as §1

[10] = target: Man(a1-2)Man(a1-6)[Man(a1-3)]Man(a1-6)[Man(a1-2)Man(a1-2)Man(a1-3)]Man(b1-4)GlcNAc(b1-4)GlcNAc; conditions: glycan notation: IUPAC condensed, linker removed; mutation: F355A
How it was run: as §1

[11] = target: Man(a1-3)[Man(a1-6)]Man(a1-6)[Man(a1-2)Man(a1-3)]Man(b1-4)GlcNAc(b1-4)GlcNAc; conditions: glycan notation: IUPAC condensed, linker removed; mutation: F355A
How it was run: as §1

[12] = target: Man(a1-3)[Man(a1-6)]Man(a1-6)[Man(a1-3)]Man; conditions: glycan notation: IUPAC condensed, linker removed; mutation: F355A
How it was run: as §1

[13] = target: Man(a1-3)[Man(a1-6)]Man(a1-6)[Man(a1-3)]Man(b1-4)GlcNAc(b1-4)GlcNAc; conditions: glycan notation: IUPAC condensed, linker removed; mutation: F355A
How it was run: as §1

[14] = target: Neu5Ac(a2-6)Gal(b1-4)GlcNAc(b1-2)Man(a1-6)[Gal(b1-4)GlcNAc(b1-2)Man(a1-3)]Man(b1-4)GlcNAc(b1-4)GlcNAc; conditions: glycan notation: IUPAC condensed, linker removed; mutation: F355A
How it was run: as §1

[15] = target: Neu5Gc(a2-3)Gal(b1-4)[Fuc(a1-3)]GlcNAc; conditions: glycan notation: IUPAC condensed, linker removed; mutation: F355A
How it was run: as §1

[16] = target: Fuc(a1-3)[Gal(b1-4)]GlcNAc(b1-4)Gal(b1-4)[Fuc(a1-3)]GlcNAc; conditions: glycan notation: IUPAC condensed, linker removed
How it was run: as §1

Gal(b1-2)Gal = conditions: glycan notation: IUPAC condensed, linker removed
How it was run: as §1

[17] = target: Gal(b1-3)[Fuc(a1-4)]GlcNAc; conditions: glycan notation: IUPAC condensed, linker removed
How it was run: as §1

[18] = target: Gal(b1-4)GlcNAc(b1-3)Gal(b1-4)[Fuc(a1-3)]GlcNAc(b1-3)Gal(b1-4)[Fuc(a1-3)]GlcNAc; conditions: glycan notation: IUPAC condensed, linker removed
How it was run: as §1

Gal3S(b1-4)Glc6S = conditions: glycan notation: IUPAC condensed, linker removed
How it was run: as §1

Gal6S(b1-4)Glc6S = conditions: glycan notation: IUPAC condensed, linker removed
How it was run: as §1

Glc(b1-6)Glc = conditions: glycan notation: IUPAC condensed, linker removed
How it was run: as §1

[19] = target: GlcNAc(b1-2)Gal(b1-3)GlcNAc; conditions: glycan notation: IUPAC condensed, linker removed
How it was run: as §1

GlcNAc(b1-3)GalNAc = conditions: glycan notation: IUPAC condensed, linker removed
How it was run: as §1

[20] = target: Neu5Ac(a2-3)Gal(b1-4)GlcNAc(b1-3)Gal(b1-4)[Fuc(a1-3)]GlcNAc; conditions: glycan notation: IUPAC condensed, linker removed
How it was run: as §1

[21] = target: Neu5Ac(a2-6)Gal(b1-4)GlcNAc; conditions: glycan notation: IUPAC condensed, linker removed
How it was run: as §1

[22] = target: Neu5Ac(a2-8)Neu5Ac(a2-8)Neu5Ac(a2-8)Neu5Ac(a2-3)[GalNAc(b1-4)]Gal(b1-4)Glc; conditions: glycan notation: IUPAC condensed, linker removed
How it was run: as §1

[23] = target: Neu5Ac9Ac(a2-6)Gal(b1-4)GlcNAc; conditions: glycan notation: IUPAC condensed, linker removed
How it was run: as §1

[24] = target: Neu5Gc(a2-3)Gal(b1-3)[Fuc(a1-4)]GlcNAc; conditions: glycan notation: IUPAC condensed, linker removed
How it was run: as §1

Binder	glycan array binding signal (z-score) (Gal(a1-2)Gal; mutation: F355A)	glycan array binding signal (z-score) (Gal(a1-3)Gal(b1-4)Glc)	glycan array binding signal (z-score) (Gal(a1-3)GalNAc)	glycan array binding signal (z-score) [1]	glycan array binding signal (z-score) [2]	glycan array binding signal (z-score) [3]	glycan array binding signal (z-score) [4]	glycan array binding signal (z-score) [5]	glycan array binding signal (z-score) [6]	glycan array binding signal (z-score) (Kdn(a2-3)Gal(b1-4)GlcNAc)	glycan array binding signal (z-score) [7]	glycan array binding signal (z-score) [8]	glycan array binding signal (z-score) [9]	glycan array binding signal (z-score) [10]	glycan array binding signal (z-score) [11]	glycan array binding signal (z-score) [12]	glycan array binding signal (z-score) [13]	glycan array binding signal (z-score) [14]	glycan array binding signal (z-score) [15]	glycan array binding signal (z-score) [16]	glycan array binding signal (z-score) (Gal(a1-2)Gal)	glycan array binding signal (z-score) (Gal(b1-2)Gal)	glycan array binding signal (z-score) [17]	glycan array binding signal (z-score) [18]	glycan array binding signal (z-score) (Gal3S(b1-4)Glc6S)	glycan array binding signal (z-score) (Gal6S(b1-4)Glc6S)	glycan array binding signal (z-score) (Glc(b1-6)Glc)	glycan array binding signal (z-score) [19]	glycan array binding signal (z-score) (GlcNAc(b1-3)GalNAc)	glycan array binding signal (z-score) [20]	glycan array binding signal (z-score) [21]	glycan array binding signal (z-score) [22]	glycan array binding signal (z-score) [23]	glycan array binding signal (z-score) [24]
B1	-0.16	-0.099	-0.129	-0.104	-0.138	-0.164	-0.146	-0.155	-0.122	-0.072	2.74	4.68	15	1.59	2.15	5.56	2.12	-0.15	-0.145															
B2																				1.21	3.22	2.63	-0.553	2.54	-0.281	0.598	0.027	-0.449	-0.84	-0.671	0.51	2.71	-0.006	1.6
